# Measurements from PubChem BioAssay (Tox21).
# Where “and” joins values, the source holds several entries; their conditions need not be identical. Identical values can stand only once. Records with an inconclusive call do not appear. Where a call stands in place of a potency, no number is given. Where a structure was tested more than once in an assay, its records may differ in their call. Calls of active or inactive are those of the source. Unless noted, calls follow the shape of the full dose curve.
# Columns and labels:
# [1] = Nuclear factor erythroid 2-related factor 2/antioxidant responsive element (Nrf2/ARE) small molecule agonists: qHTS cell viability counter screen in human keratinocytes (AID 1919968; active = well fitted curve in the direction sought with a large enough effect in the repeat runs; an effect the other way counts as inactive or inconclusive; also: nearly all actives have a fitted effect of over 55% in size; also: potency is read from the fitted curve at half-maximal effect)
# Procedure, shortened: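 KeratinoSens HaCaT cells, 1,500/well, preincubated 5 h, then exposed to compounds in DMSO for 23 h at 37 C/5% CO2. Viability read as CellTiter-Fluor fluorescence after 1 h, in the same wells as the ARE-luciferase read.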
# [2] = Nuclear factor erythroid 2-related factor 2/antioxidant responsive element (Nrf2/ARE) small molecule agonists: luciferase reporter gene qHTS assay in human keratinocytes (AID 1919969); also: nearly all actives have a fitted effect of over 35% in size; also: potency is read from the fitted curve at half-maximal effect
# [3] = molecular target: Gonadotropin-releasing hormone receptor (Homo sapiens) (UniProt P30968); experiment: Human gonadotropin-releasing hormone receptor (GnRHR) small molecule agonists, calcium flux assay in GnRHR-HEK293 cells (AID 1920063); also: nearly all actives have a fitted effect of over 35% in size
# Sequence of Gonadotropin-releasing hormone receptor (Homo sapiens) (P30968 whole entry, looked up): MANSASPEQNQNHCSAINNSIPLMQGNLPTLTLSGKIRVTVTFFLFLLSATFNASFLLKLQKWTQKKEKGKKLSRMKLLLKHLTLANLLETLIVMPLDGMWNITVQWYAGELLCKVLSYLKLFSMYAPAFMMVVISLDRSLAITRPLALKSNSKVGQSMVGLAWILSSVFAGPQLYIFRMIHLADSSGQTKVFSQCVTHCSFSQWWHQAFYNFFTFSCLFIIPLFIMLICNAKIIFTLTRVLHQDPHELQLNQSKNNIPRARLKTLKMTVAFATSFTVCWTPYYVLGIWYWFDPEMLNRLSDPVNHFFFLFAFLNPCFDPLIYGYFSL
# Procedure, shortened: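 HEK293 cells stably expressing human GnRHR were dye-loaded for 1 h at 37 C. Compound was added in agonist mode and fluorescence (Ex/Em 480/540) recorded kinetically for 3 min. Fifteen concentrations, triplicates.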
# [4] = molecular target: KiSS-1 receptor (Homo sapiens) (UniProt Q969F8); experiment: Human kisspeptin (KISS1R) small molecule agonists, calcium flux assay in KISS1R-HEK293 cells (AID 1920064; active = well fitted curve in the direction sought with a large enough effect in the repeat runs; an effect the other way counts as inactive or inconclusive)
# Sequence of KiSS-1 receptor (Homo sapiens) (Q969F8 whole entry, looked up): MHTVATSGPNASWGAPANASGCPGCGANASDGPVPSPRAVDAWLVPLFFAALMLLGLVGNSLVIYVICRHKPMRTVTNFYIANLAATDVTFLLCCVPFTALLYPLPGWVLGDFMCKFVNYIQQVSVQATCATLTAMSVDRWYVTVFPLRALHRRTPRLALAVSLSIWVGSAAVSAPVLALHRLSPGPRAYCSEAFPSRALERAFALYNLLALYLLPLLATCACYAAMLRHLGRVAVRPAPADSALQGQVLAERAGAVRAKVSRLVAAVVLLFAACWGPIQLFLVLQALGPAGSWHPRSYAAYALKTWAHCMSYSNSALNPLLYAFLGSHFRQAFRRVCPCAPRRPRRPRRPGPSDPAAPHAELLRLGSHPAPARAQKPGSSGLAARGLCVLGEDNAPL
# Procedure, shortened: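 HEK293 cells stably expressing human KISS1R were loaded with calcium dye for 1 h at 37 C, then given compound; fluorescence (Ex/Em 480/540) was read kinetically for 3 min. Fifteen concentrations, triplicate.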
# [5] = G protein-coupled receptor (GPCR) small molecule agonists, calcium flux assay: HEK293 wild type cell line counter screen (AID 1920065)
# Procedure, shortened: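 Wild-type HEK293 cells plated 18 h, loaded with calcium dye 1 h at 37 C, then compounds added in agonist mode (ATP as positive control). Kinetic fluorescence Ex/Em 480/540 recorded 3 min at 1 sec intervals; 15 concentrations, triplicate.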
# [6] = p53 small molecule agonists, cell-based qHTS assay with human liver microsomes: qHTS cell viability counter screen (AID 1963579); also: nearly all actives have a fitted effect of over 45% in size; also: potency is read from the fitted curve at half-maximal effect
# Procedure, shortened: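 After the 460/530 nm beta-lactamase read, CellTiter-Glo was added to the same wells and luminescence measured after 30 min at room temperature, giving viability of p53RE-bla cells treated 16 h with compounds plus microsomes and NADPH.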
# [7] = molecular target: 5-hydroxytryptamine receptor 2A (Homo sapiens) (UniProt P28223); experiment: 5-hydroxytryptamine receptor 2A (HTR2A) small molecule antagonists, cell-based qHTS assay (AID 1963586); also: nearly all actives have a fitted effect of over 45% in size
# Sequence of 5-hydroxytryptamine receptor 2A (Homo sapiens) (P28223 whole entry, looked up): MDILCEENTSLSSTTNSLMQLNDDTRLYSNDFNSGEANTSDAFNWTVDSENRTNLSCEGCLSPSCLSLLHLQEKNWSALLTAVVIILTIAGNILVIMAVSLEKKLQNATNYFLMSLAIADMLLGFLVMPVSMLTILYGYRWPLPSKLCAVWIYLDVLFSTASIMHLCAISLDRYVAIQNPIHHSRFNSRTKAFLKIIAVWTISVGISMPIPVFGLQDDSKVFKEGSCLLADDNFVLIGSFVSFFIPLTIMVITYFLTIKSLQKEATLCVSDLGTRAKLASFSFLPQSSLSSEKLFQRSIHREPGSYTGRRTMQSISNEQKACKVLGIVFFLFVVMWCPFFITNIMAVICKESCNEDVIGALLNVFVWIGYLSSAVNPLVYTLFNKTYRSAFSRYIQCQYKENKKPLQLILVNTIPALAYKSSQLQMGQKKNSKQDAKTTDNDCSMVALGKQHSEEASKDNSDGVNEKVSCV
# Procedure, shortened: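 Antagonist-mode intracellular calcium assay: DOI (4 nM) added after 5 min compound pre-incubation at room temperature to dye-loaded HTR2A-CHO cells. Fluorescence followed for 3 min, sampled every second.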
# [8] = molecular target: 5-hydroxytryptamine receptor 2A (Homo sapiens) (UniProt P28223); experiment: 5-hydroxytryptamine receptor 2A (HTR2A) small molecule agonists, cell-based qHTS assay (AID 1963587); also: nearly all actives have a fitted effect of over 30% in size; also: potency is read from the fitted curve at half-maximal effect
# Procedure, shortened: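 HTR2A-CHO cells, plated 18 h at 37 C/5% CO2, dye-loaded 1 h at 37 C; compounds in DMSO added by pin tool (agonist mode). Intracellular calcium flux read as kinetic fluorescence on FDSS over 2 min at 1 s intervals.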
# [9] = molecular target: Muscarinic acetylcholine receptor M1 (Homo sapiens) (UniProt P11229); experiment: Cholinergic receptor muscarinic 1 (CHRM1) small molecule antagonists, cell-based qHTS assay (AID 1963588); also: nearly all actives have a fitted effect of over 40% in size
# Sequence of Muscarinic acetylcholine receptor M1 (Homo sapiens) (P11229 whole entry, looked up): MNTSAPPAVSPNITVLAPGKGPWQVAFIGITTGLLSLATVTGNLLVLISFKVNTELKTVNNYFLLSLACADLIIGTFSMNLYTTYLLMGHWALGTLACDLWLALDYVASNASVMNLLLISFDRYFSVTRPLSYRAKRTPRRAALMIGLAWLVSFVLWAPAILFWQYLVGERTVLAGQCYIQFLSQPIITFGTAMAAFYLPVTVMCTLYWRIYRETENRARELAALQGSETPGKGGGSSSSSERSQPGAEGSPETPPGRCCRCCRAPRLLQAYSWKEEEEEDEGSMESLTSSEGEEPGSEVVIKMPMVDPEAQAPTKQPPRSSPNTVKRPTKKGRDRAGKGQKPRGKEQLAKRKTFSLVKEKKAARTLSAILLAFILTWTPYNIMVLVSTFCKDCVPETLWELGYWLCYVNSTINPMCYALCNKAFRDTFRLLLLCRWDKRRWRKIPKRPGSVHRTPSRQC
# Procedure, shortened: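 CHRM1-CHO calcium-flux assay, antagonist mode. Cells were seeded 18 h, dye-loaded 1 h at 37 C and given compound for 5 min at RT, then acetylcholine was added at 50nM. FDSS fluorescence was read 3 min; 15 concentrations, three runs.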
# [10] = molecular target: Muscarinic acetylcholine receptor M1 (Homo sapiens) (UniProt P11229); experiment: Cholinergic receptor muscarinic 1 (CHRM1) small molecule agonists, cell-based qHTS assay (AID 1963589); also: nearly all actives have a fitted effect of over 35% in size
# Procedure, shortened: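 CHO cells stably expressing human CHRM1 were loaded with calcium dye for 1 h at 37 C, then compound was added in agonist mode. Intracellular calcium fluorescence was followed kinetically at 1 s intervals. Fifteen concentrations were tested in three independent runs.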
# [11] = cAMP Responsive Elements (CRE) small molecule agonists, cell-based qHTS assay (AID 1963590)
# Procedure, shortened: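 CRE-bla HEK 293T cells, 2,000/well in DMEM with 10% dialyzed FBS and 25 mM HEPES, pre-incubated 18 h at 37 C, then exposed to compound 3 h at 37 C. Beta-lactamase reporter read with LiveBLAzer B/G FRET substrate after 2 h at room temperature.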
# [12] = molecular target: Beta-2 adrenergic receptor (Homo sapiens) (UniProt P07550); experiment: Adrenergic beta2 receptor (ADRB2) small molecule antagonists, cell-based qHTS assay (AID 1963592); also: series mostly up to about 92 µM; nearly all actives have a fitted effect of over 50% in size
# Sequence of Beta-2 adrenergic receptor (Homo sapiens) (P07550 whole entry, looked up): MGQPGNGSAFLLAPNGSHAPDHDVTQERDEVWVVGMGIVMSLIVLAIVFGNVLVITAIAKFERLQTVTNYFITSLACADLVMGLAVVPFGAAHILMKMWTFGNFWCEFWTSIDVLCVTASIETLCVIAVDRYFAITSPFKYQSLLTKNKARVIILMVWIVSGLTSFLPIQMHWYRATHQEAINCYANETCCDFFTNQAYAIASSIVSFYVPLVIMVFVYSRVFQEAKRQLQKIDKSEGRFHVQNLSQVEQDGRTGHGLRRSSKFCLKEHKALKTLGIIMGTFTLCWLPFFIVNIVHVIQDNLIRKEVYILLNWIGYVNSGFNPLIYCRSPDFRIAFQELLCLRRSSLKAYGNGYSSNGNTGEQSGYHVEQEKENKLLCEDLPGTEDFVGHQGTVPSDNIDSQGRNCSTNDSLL
# Procedure, shortened: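 Cells (CHO, stable ADRB2 overexpression) incubated 18-20hr at 37C; compounds added from DMSO; agonist mix (1nM isoproterenol, 100uM IBMX, 25uM Ro-20-1724) added; 0.5hr RT; d2-cAMP and anti-cAMP-cryptate added; 1hr RT; 665/615 nm read.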
# [13] = molecular target: Beta-2 adrenergic receptor (Homo sapiens) (UniProt P07550); experiment: Adrenergic beta2 receptor (ADRB2) small molecule agonists, cell-based qHTS assay (AID 1963593);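 also: CHO cells stably overexpressing human ADRB2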
# Procedure, shortened: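 CHO cells stably over-expressing ADRB2 were plated overnight at 37C, then dosed with compounds plus a stimulation mix containing 100uM IBMX and 25uM Ro-20-1724 for 0.5hr at room temperature. cAMP was measured by HTRF competition, 1hr.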
# [14] = molecular target: D(2) dopamine receptor (Homo sapiens) (UniProt P14416); experiment: Dopamine D2 receptor (DRD2) small molecule agonists, cell-based qHTS assay (AID 1963594); also: nearly all actives have a fitted effect of over 35% in size
# Sequence of D(2) dopamine receptor (Homo sapiens) (P14416 whole entry, looked up): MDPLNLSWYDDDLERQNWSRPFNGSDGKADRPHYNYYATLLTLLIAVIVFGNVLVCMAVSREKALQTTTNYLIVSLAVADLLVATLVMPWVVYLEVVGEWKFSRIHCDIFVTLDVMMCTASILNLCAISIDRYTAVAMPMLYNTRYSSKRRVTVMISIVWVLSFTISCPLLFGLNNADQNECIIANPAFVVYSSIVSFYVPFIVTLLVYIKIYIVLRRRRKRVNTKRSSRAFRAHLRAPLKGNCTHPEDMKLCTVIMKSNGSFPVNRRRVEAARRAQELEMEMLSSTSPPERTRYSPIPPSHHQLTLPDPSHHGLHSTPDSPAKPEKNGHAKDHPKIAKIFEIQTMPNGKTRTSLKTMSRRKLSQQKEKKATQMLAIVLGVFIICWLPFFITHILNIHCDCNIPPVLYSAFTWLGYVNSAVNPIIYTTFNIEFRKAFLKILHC
# Procedure, shortened: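 HEK293 cells stably expressing DRD2 were cultured 24 h at 37 C, then given Ro20-1724 (0.1 mM final) and compounds for 10 min at room temperature. NKH477 (200nM) was then added for 30 min. cAMP was read by HTRF.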
# [15] = molecular target: D(2) dopamine receptor (Homo sapiens) (UniProt P14416); experiment: Dopamine D2 receptor (DRD2) small molecule antagonists, cell-based qHTS assay (AID 1963595; active = well fitted inhibition curve with a large enough effect in the signal ratio in the repeat runs, with a control signal flat; the % refers to the signal ratio)
# Procedure, shortened: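 HEK293 cells stably expressing DRD2, preincubated with 0.1 mM Ro20-1724 and compounds 10 min, were stimulated with 200 nM NKH477 plus 12 nM quinpirole for 30 min at room temperature; cAMP measured by HTRF (665/620 nm).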
# [16] = p53 small molecule agonists, cell-based qHTS assay with rat liver microsomes: qHTS cell viability counter screen (AID 1963580); also: nearly all actives have a fitted effect of over 45% in size
# Procedure, shortened: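 p53RE-bla HCT-116 cells (4,000/well) rested 5 h at 37 C, then given Tox21 compounds in DMSO with rat liver microsomes (0.5 mg/mL final) plus NADPH (0.5 mg/mL final) for 16 h at 37 C. Viability read by CellTiter-Glo luminescence after 30 min at room temperature.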
# [17] = p53 small molecule agonists, cell-based qHTS assay: qHTS cell viability counter screen (AID 1963581); also: nearly all actives have a fitted effect of over 45% in size
# Procedure, shortened: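 p53RE-bla HCT-116 cells, compounds added 5 h after plating and incubated 16 h at 37 C. Cytotoxicity measured in the same wells as intracellular ATP by CellTiter-Glo luminescence after 30 min at room temperature.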
# [18] = p53 small molecule agonists, cell-based qHTS assay (AID 1963582; active = well fitted activation curve with a large enough effect in the signal ratio in the repeat runs, not every such curve was filed as active; the % refers to the signal ratio)
# Procedure, shortened: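 p53RE-bla reporter cells, compounds added in DMSO after 5 h plating, incubated 16 h at 37 C. Beta-lactamase read via 2 h room-temperature LiveBLAzer B/G FRET substrate, fluorescence intensity.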
# [19] = cAMP Responsive Elements (CRE) small molecule antagonists, cell-based qHTS assay (AID 1963591; active = well fitted inhibition curve with a large enough effect in the signal ratio in the repeat runs, not every such curve was filed as active; the % refers to the signal ratio)
# Procedure, shortened: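 CRE-bla HEK293T cells plated 18 h, then given compound plus NKH477 at 0.25 uM final for 3 h at 37C. Beta-lactamase reporter read with LiveBLAzer B/G FRET substrate after 2 h at room temperature.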
SMILES,Potency [1],Potency [2],Potency [3],Potency [4],Potency [5],Potency [6],Potency [7],Potency [8],Potency [9],Potency [10],Potency [11],Potency [12],Potency [13],Potency [14],Potency [15],Potency [16],Potency [17],Potency [18],Potency [19]
ClC1C(Cl)C(Cl)C(Cl)C(Cl)C1Cl (centres undefined),inactive,62.4 µM (active) and inactive,inactive,inactive,inactive,inactive,inactive,inactive and 54.9 µM (active),inactive,inactive,inactive,inactive,inactive,inactive,inactive,,,,
CNC(=O)O/N=C/C(C)(C)SC,inactive,inactive,inactive,inactive,inactive,inactive,inactive,inactive,inactive,inactive,inactive,inactive,inactive,inactive,,inactive,inactive,inactive,inactive
CCC(C)(CC)c1cc(NC(=O)c2c(OC)cccc2OC)on1,inactive,inactive,inactive,inactive,inactive,inactive,inactive,inactive,inactive,inactive,,,,inactive,inactive,inactive,inactive,,inactive
CC(C)N(C(=O)CCl)c1ccccc1,54.5 µM (active),4.86 µM (active) and 10.9 µM (active),inactive,inactive,inactive,inactive,inactive,inactive,inactive,inactive,,inactive,inactive,inactive,inactive,inactive,inactive,,
CC[N+]1(C)CCCC1,inactive,70.3 µM (active) and inactive,inactive,inactive,inactive,41.8 µM (active) and inactive,inactive,inactive,inactive,inactive,inactive,inactive,inactive,inactive,inactive,inactive,inactive,,inactive
CCOC(=O)c1ccccc1N,inactive,inactive,inactive,inactive,inactive,inactive,inactive,inactive,inactive,inactive,inactive,inactive,inactive,inactive,inactive,inactive,inactive,,inactive
CC(C)=C[C@@H]1[C@@H](C(=O)OCc2coc(Cc3ccccc3)c2)C1(C)C,inactive,inactive,inactive,inactive,inactive,inactive,inactive,inactive,inactive,inactive,inactive,inactive,inactive,inactive,inactive,inactive,inactive,,inactive
CCCC1COC(Cn2cncn2)(c2ccc(Cl)cc2Cl)O1 (centres undefined),inactive,inactive,inactive,inactive,inactive,inactive,inactive,inactive,inactive,inactive,,inactive,,inactive,inactive,inactive,inactive,,inactive
OCCOCCO,inactive,inactive,inactive,inactive,inactive,inactive,inactive,inactive,inactive,inactive,inactive,inactive,inactive,inactive,inactive,inactive,inactive,,inactive
ClC(Cl)c1ccccc1,inactive,inactive,inactive,inactive,inactive,inactive,inactive,inactive,inactive,inactive,inactive,inactive,inactive,inactive,,inactive,inactive,,
OCCN(CCO)CCO,inactive,inactive,inactive,inactive,inactive,inactive,inactive,inactive,inactive,inactive,inactive,inactive,inactive,inactive,inactive,inactive,inactive,,inactive
CCOC(=O)CC(SP(=O)(OC)OC)C(=O)OCC (centres undefined),inactive,inactive and 61.1 µM (active),inactive,inactive,inactive,inactive,inactive,inactive,inactive,,inactive,inactive,,inactive,inactive,inactive,inactive,inactive,inactive
Nc1ccc(-c2ccc(N)c(N)c2)cc1N,inactive,inactive and 68.6 µM (active),inactive,inactive,inactive,inactive,inactive,inactive,inactive,inactive,inactive,inactive,,inactive,,inactive,inactive,,inactive
O=C(O)CCl,inactive,inactive,inactive,inactive,inactive,inactive,inactive,inactive,inactive,inactive,,inactive,inactive,inactive,inactive,inactive,inactive,,inactive
Nc1ccc(N)cc1,inactive,61.1 µM (active) and 18.8 µM (active) and inactive,inactive,inactive,inactive,inactive,inactive,inactive,inactive,inactive,inactive,inactive,inactive,inactive,inactive,inactive,inactive,,inactive
